The campaign covered roughly 290,000 compounds. About 3,500 (1.2%) were called active.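 Rule for the calls: active = inhibition above the campaign mean inhibition over all tested compounds plus 3 SD (cut at about 28% in these data); inactive = the rest.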 For the sample, actives were picked, then their nearest neighbours and some compounds at random.
Tested on: M18 aspartyl aminopeptidase (Plasmodium falciparum 3D7)
Test: PfM18AAP inhibitors, malaria aminopeptidase, primary screen, biochemical, QFRET, recombinant enzyme (AID 1822);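 note: 0% = plate median of test compound wells and 100% = 2 mM ZnCl2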
Details: H-Glu-NHMec fluorogenic cleavage, at 7.35 µM, stronger effect = higher value

| Compound | inhibition |
| --- | --- |
| FC(F)(F)C1CCCN(c2nsc3ccccc23)C1 (centres undefined) | 76.9% (active) |
| Oc1c(C(c2ccco2)N2CCC3(CC2)OCCO3)sc2ncnn12 (centres undefined) | 35.8% (active) |
| CCn1cc(CCC(=O)NCc2ccc(F)cc2)c2ccccc21 | -10.5% (inactive) |
| Cc1cc(NC(=O)CSc2nnc(-c3ccc(Cl)s3)o2)no1 | 21.4% (inactive) |
| O=S(=O)(c1ccc(-c2ccno2)s1)N1CCCCC1 | 11% (inactive) |
| O=c1oc2ccccc2cc1-c1cn(-c2ccccc2)c(=S)[nH]1 | 11.4% (inactive) |
| Cc1nc(N=C(N)N)nc2c(C)cccc12 | 3.01% (inactive) |
| COc1cc(/C=C2/C(=O)NN(c3cccc(Cl)c3)C2=O)cc(Br)c1O | 32.2% (active) |
| CCc1cccc(C)c1NC(=O)CSc1nnc(-c2ccco2)n1N | 3.63% (inactive) |
| COc1ccccc1NC(=O)CCC(=O)N1CC(C)Oc2ccc(C)cc21 (centres undefined) | -4.62% (inactive) |
| Nc1c(C(=O)c2cccs2)sc2nsc(SCCN3CCCCC3)c12 | 28.8% (active) |
| O=C(C1CCCO1)N1CCN(S(=O)(=O)c2ccc(Br)cc2)CC1 (centres undefined) | -7.44% (inactive) |
| Cc1cc(NC(=O)CCC(=O)N(CC(=O)NCC2CCCO2)c2ccccc2)no1 (centres undefined) | -2.56% (inactive) |
| COc1cc(Nc2nc3ccc(Cl)cc3n3cnnc23)cc(OC)c1OC | -5.42% (inactive) |
| C=CCNC(=S)NNc1ncnc2sc3c(c12)CC(C)(C)OC3 | 30.1% (active) |
| S=C(Nc1cccnc1)Nc1ccccn1 | 11.1% (inactive) |
| Cc1c(/C=N\NC(=O)c2cc3ccccc3o2)c2ccccc2n1C | 0.69% (inactive) |
| Cc1nc(Cl)cc(N/N=C/c2ccccc2)n1 | 1.31% (inactive) |
| CC(=O)Nc1ccc(Nc2c3ccccc3nc3ccccc23)cc1 | 4.35% (inactive) |
| CC(C)CNC(=O)C(=O)NCC(c1ccc2c(c1)OCO2)N1CCOCC1 (centres undefined) | -5.45% (inactive) |
| O=C(NNC(=O)c1ccc(Cl)cc1Cl)c1cccs1 | -2.06% (inactive) |
| CCn1c(SCC(=O)N/N=C/c2ccncc2)nc2ccccc21 | -5.49% (inactive) |
| Cc1cccc([C@@H]2[C@@H]3C(=O)N(Cc4ccccc4)C(=O)[C@@H]3[C@]3(C)C(=O)N(c4ccc(Br)cc4)C(=O)N23)c1 | -12% (inactive) |
| O=C(COc1ccccc1Cl)Nn1cnnc1 | 31% (active) |
| COC(=O)c1ccc(OC(=O)c2cnccn2)cc1 | 5.19% (inactive) |

| Compound | inhibition |
| --- | --- |
| COc1cc(/C=N/NC(=O)Cc2ccccc2)cc(OC)c1OC | 0.54% (inactive) |
| O=C(Nn1cnnc1)c1ccc([N+](=O)[O-])cc1 | 30.2% (active) |
| CCOc1ccc(C(=O)CCN2CCOCC2)cc1 | -12.6% (inactive) |
| CCOC(=O)CSc1nc2sc3c(c2c(=O)[nH]1)CC(C)(C)OC3 | 10.6% (inactive) |
| O=C1CSC(=S)N1/N=C/c1ccc(O)c([N+](=O)[O-])c1 | 39.1% (active) |
| Cc1c(C)n(Cc2ccc(Cl)cc2)c2ccc(C(=O)NCCCN3CCOCC3)cc12 | -3.58% (inactive) |
| Clc1ccc(Cc2nn3c(-c4ccncc4)nnc3s2)cc1 | 8.22% (inactive) |
| COc1ccc(CNC(=O)CN(C(=O)c2csnn2)c2cnc3ccccc3c2)cc1 | 3.77% (inactive) |
| CN(C)S(=O)(=O)c1cccc(NC(=S)N/N=C/C(=O)c2ccccc2)c1 | 29.6% (active) |
| O=C(/C=C/Nc1ccccc1OC(F)(F)F)C(F)(F)F | -3.52% (inactive) |
| CCC(c1nnnn1C(C)(C)C)N(Cc1cc2cccc(C)c2n2nnnc12)C1CCCC1 (centres undefined) | -1.66% (inactive) |
| CSc1ccc(CNC(=O)c2ccc(NC(=O)C3=CSCCO3)cc2)cc1 | 6.37% (inactive) |
| Cc1csc(NC(=O)NC2(C(F)(F)F)Oc3ccccc3O2)n1 | 70.8% (active) |
| CC(=O)c1ccc(NC(=O)Nc2ccc([N+](=O)[O-])cc2C)cc1 | -10.5% (inactive) |
| CCn1nc(C)c(CNC(=O)C2CCC(=O)N(Cc3cccc(F)c3)C2)c1C (centres undefined) | -1.99% (inactive) |
| CC(C)c1ccc(NC(=O)[C@@H](NC(=O)N2CC(=O)Nc3ccccc32)C(C)C)cc1 | -1.48% (inactive) |
| O=S(=O)(c1ccc(Cl)cc1)c1nc(-c2ccccc2F)oc1NCCN1CCOCC1 | 1.96% (inactive) |
| O=C(OCC1O[C@@H](OC(=O)c2cc(O)c(O)c(O)c2)[C@@H](OC(=O)c2cc(O)c(O)c(O)c2)[C@@H](OC(=O)c2cc(O)c(O)c(O)c2)[C@@H]1OC(=O)c1cc(O)c(O)c(O)c1)c1cc(O)c(O)c(O)c1 (some centres undefined) | 41.3% (active) |
| O=C(CCN1CCN(C/C=C/c2ccccc2)CC1)Nc1ccccc1Cl | -14.5% (inactive) |
| Cc1ccnc(N2CCCC(C(=O)NC3CC3)C2)n1 (centres undefined) | 0.97% (inactive) |
| COc1cc(N2C(=O)CSC2=S)cc(OC)c1OC | 6.36% (inactive) |
| Cc1ccc(S(=O)(=O)N(CC(=O)NN=C2CCN(C)CC2)c2ccc(F)cc2)cc1 | -4.43% (inactive) |
| Cc1cc(N2CCN(c3ccccc3)CC2)nc(N2CCOCC2)n1 | -12.7% (inactive) |
| Cc1ccc(OCC(=O)Nc2ccc(C(=O)O)cc2NC(=O)COc2ccc(C)c(C)c2)cc1C | 0.26% (inactive) |
| Oc1ccc(N=Cc2sc3ccccc3c2Cl)cc1 | 21.1% (inactive) |

| Compound | inhibition |
| --- | --- |
| CN1CCN(S(=O)(=O)c2ccc(NC(=S)NC(=O)C3CC3)cc2)CC1 | 3.06% (inactive) |
| O=c1c2ccccc2ncn1/N=C/c1ccccc1 | 1.08% (inactive) |
| CCOC(=O)c1c(/N=C/C2C(=O)CC(C)(C)CC2=O)sc(C)c1C | 28.8% (active) |
| CCOC(=O)c1c(N)sc2c1CCCC2=O | 13.3% (inactive) |
| S=c1[nH]nc(-c2ccco2)n1/N=C/c1ccc(Br)s1 | 28% (active) |
| COc1ccc(-c2cn(-c3ccc(OC)cc3)c(=S)[nH]2)cc1 | 24.3% (inactive) |
| CN1CCN(CCCCOc2ccccc2-c2ccccc2)CC1 | 2.29% (inactive) |
| CC(=O)Nc1ccc(S(=O)(=O)Oc2ccc(Br)cc2C(=S)N2CCOCC2)cc1 | 20.7% (inactive) |
| N=c1c2c3c(sc2ncn1N)CCCC3 | 2.91% (inactive) |
| CCOc1ccc(CCNC(=O)CCc2nnc3ccc(N4CCCC4)nn23)cc1OCC | -5.76% (inactive) |
| Cc1ccc(-c2nc3ccccc3[nH]c2=O)cc1 | -7.7% (inactive) |
| CCOc1ccccc1NC(=O)NC1CCCCCCC1 | -2.13% (inactive) |
| CCOC(=O)c1c(NC(=S)NC(=O)c2ccco2)sc2c1CCCC2 | 6.75% (inactive) |
| Cc1cccc(NC(=O)c2sc3nc(N4CCOCC4)c4c(c3c2N)CCCC4)c1 | 41% (active) |
| O=C1CCCCN1CCCC(=O)N1CCCC(Nc2ccc(F)cc2)C1 (centres undefined) | 33.9% (active) |
| O=C(CNC(=O)C1COc2ccccc2O1)N/N=C/c1cc(Br)c(O)c(Br)c1 (centres undefined) | 10.4% (inactive) |
| COc1ccc(OC)c(/C(C)=N\NC(=O)c2cc3cc(Cl)ccc3n2C)c1 | 3.86% (inactive) |
| Cc1[nH]c(C)c(S(=O)(=O)N2CCC(C)CC2)c1C(=O)N1CCCC1 | -4.62% (inactive) |
| Cn1c(SCC(=O)N/N=C/c2ccc(O)c(O)c2)nc2ccccc21 | 61.1% (active) |
| O=C(CN1CCCC1)Nc1sc2c(c1C(=O)Nc1ccccc1)CCCC2 | 7.15% (inactive) |
| O=C(O)C1CCC(CNS(=O)(=O)c2ccc(Br)cc2)CC1 (centres undefined) | -15.2% (inactive) |
| CS(=O)(=O)N(CC(=O)N1CCCCCC1)c1cccc(Cl)c1Cl | -10.9% (inactive) |
| O=C(CSc1ncn[nH]1)Nc1ccnc2ccccc12 | 71.8% (active) |
| COc1cccc(COc2ccc(N(C)S(=O)(=O)c3ccccc3)cc2)c1 | 4.14% (inactive) |
| Cc1cc(NC(=O)CCC(=O)N(Cc2ccccc2)C(C(=O)NC2CCCC2)c2ccc(C)o2)no1 (centres undefined) | 8.33% (inactive) |

| Compound | inhibition |
| --- | --- |
| N#Cc1ccc(CSc2ncccn2)cc1 | 0.4% (inactive) |
| CC1Cc2cc(/C(O)=C3\C(=O)C(=O)N(Cc4cccnc4)C3c3ccccc3F)ccc2O1 (centres undefined) | 7.22% (inactive) |
| CC(C)(C)c1ccc(CN2C(=O)c3ccccc3S2(=O)=O)cc1 | 7.13% (inactive) |
| CCOc1ccc(/C=N/Nc2nncc(-c3ccccc3)n2)cc1OC | 8.38% (inactive) |
| O=C(O)c1ccccc1-c1ccccc1C(=O)NCCc1ccccc1 | 0.27% (inactive) |
| S=C(c1ccccc1)N1CCCC1 | -1.81% (inactive) |
| CNC(=O)/C(C#N)=C/c1c(F)cccc1Cl | -1.65% (inactive) |
| Cc1ccc(Cl)cc1-c1ccc(/C=N/n2cnnc2)o1 | 32.8% (active) |
| COc1ccc(Cl)cc1S(=O)(=O)N1CCN(CC(=O)C(C)(C)C)CC1 | -1.35% (inactive) |
| O=C(Nc1ccccc1)Nc1ccc(C(F)(F)F)cn1 | -2.42% (inactive) |
| S=c1[nH]nc2c3c4c(sc3ncn12)CCCC4 | 38.3% (active) |
| O=C(CSc1ncn[nH]1)NCc1ccc2c(c1)OCO2 | 5.91% (inactive) |
| COc1ccc(OC)c(/C=N/NC(=O)CSc2nnc(C)n2-c2ccccc2)c1 | -0.06% (inactive) |
| CC(C(=O)Nc1ccc(O)c(C(=O)O)c1)N1C(=O)/C(=C/c2cccs2)SC1=S (centres undefined) | 30.4% (active) |
| CC(C)CCN(C(=O)c1csnn1)C(C(=O)NC1CCCC1)c1ccccc1 (centres undefined) | 5.8% (inactive) |
| COc1ccc(OCC(=O)Nc2nnc(-c3ccco3)s2)cc1 | 29.5% (active) |
| Fc1ccccc1COc1cccc2cccnc12 | -17.2% (inactive) |
| Cc1cc(OCc2cc(C(=O)NCc3cc(C(C)C)no3)no2)cc(C)c1Cl | -17.4% (inactive) |
| CCCCN(CCCC)CCNC(=O)CN1C(=O)COc2ccc(S(=O)(=O)N3CCOCC3)cc21 | 7.53% (inactive) |
| COc1ccc(NC(=O)COc2ccc(C(=O)c3ccc(F)cc3)cc2)cc1S(N)(=O)=O | -0.83% (inactive) |
| Cc1ccnc(SCC(N)=O)n1 | 3.17% (inactive) |
| C#CCOc1ccc(/C=C2/C(=O)NN(c3ccccc3)C2=O)cc1OC | 22% (inactive) |
| CCOC(=O)C1CCCN(S(=O)(=O)c2ccc3c(c2)C(C)(C)C(=O)N3C)C1 (centres undefined) | 7.85% (inactive) |
| COc1ccccc1CNS(=O)(=O)CC12CCC(CC1=O)C2(C)C (centres undefined) | 6.59% (inactive) |

— PubChem BioAssay AID1822 (The Scripps Research Institute Molecular Screening Center, 2009)
